Source: PubChem BioAssay (National Center for Advancing Translational Sciences (NCATS))
Cruzain noTriton = qHTS Assay for Promiscuous and Specific Inhibitors of Cruzain (without detergent); Potency, µM, usual class: inhibitors; 2.3% of 200,000 active; purified cruzain, Z-FR-AMC fluorescence, no detergent; AID 1476, 2009; note: nearly all actives have a fitted effect of over 40% in size
Target sequence (P25779 123-467 limits assumed): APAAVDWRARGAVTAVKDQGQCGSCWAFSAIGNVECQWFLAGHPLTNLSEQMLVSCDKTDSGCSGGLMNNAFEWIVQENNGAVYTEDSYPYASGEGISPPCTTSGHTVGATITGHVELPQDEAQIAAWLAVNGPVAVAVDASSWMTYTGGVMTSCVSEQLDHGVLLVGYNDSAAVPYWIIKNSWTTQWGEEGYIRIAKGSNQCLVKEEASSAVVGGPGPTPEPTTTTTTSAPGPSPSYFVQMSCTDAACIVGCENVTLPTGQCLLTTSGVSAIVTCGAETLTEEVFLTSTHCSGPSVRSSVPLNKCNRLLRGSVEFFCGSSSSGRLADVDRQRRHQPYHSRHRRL
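Detergent-free condition (0.00005% Triton X-100) in acetate buffer pH 5.5 with DTT. 1.5 nM enzyme and compound were pre-mixed 15 min, then 2 uM Z-FR-AMC substrate added; reaction progress from fluorescence change between first and third reads (60 s).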
Cruzain Triton = qHTS Assay for Promiscuous and Specific Inhibitors of Cruzain (with detergent). Potency, µM, hits mostly inhibitors. 0.43% of 200,000 active. Cruzipain (Trypanosoma cruzi), P25779. purified cruzain, Z-FR-AMC fluorescence, 0.01% Triton; note: nearly all actives have a fitted effect of over 40% in size
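Detergent-containing arm of a paired screen for aggregation-based inhibition: 0.01% Triton X-100 present. Cruzain at 1.5 nM cleaved 2 uM Z-FR-AMC at pH 5.5 with 5 mM DTT; AMC fluorescence gain over 60 s measured activity.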
Hits are given with their value; . = inactive; ? = inconclusive. Most compounds without a hit are left out; they make up all but 2.5% or so of the library. Calls come from the whole dose curve; as a rule, active = well fitted curve in the direction sought with a large enough effect; inconclusive = small, poorly fitted or top-dose-only effect, or another doubt; inactive = no such curve, though single readings can be large; an effect the other way counts as inactive or inconclusive.

SMILES	Cruzain noTriton	Cruzain Triton
Cc1ccccc1OCCCCn1c(CCNC(=O)C(C)(C)C)nc2ccccc21	?	.
Cc1ccccc1Nc1c(-c2cc(Br)ccc2F)nc2ccccn12	.	.
CC1(C)Cc2c(C#N)c(N3CCN(C(=O)c4ccccc4Cl)CC3)nc(-c3ccco3)c2CS1	?	11.2µM
COC(=O)c1sc(N)c(C(=O)OC)c1COC(=O)[C@@H](NS(=O)(=O)c1cccc(Cl)c1)C(C)C	.	.
Cc1ccc(S(=O)(=O)c2c(Nc3cc(F)ccc3F)sc(C(=O)c3ccc(F)cc3)c2N)cc1	3.16µM	.
CN(C)c1ccc(CNS(=O)(=O)c2ccc3[nH]c4c(c3c2)CCCCC4)cc1	?	.
COc1ccccc1CN1CCC2(CC1)CCN(C(=O)c1csnn1)CC2	.	.
O=C(COc1cccc2ccccc12)Nc1nc2ccccc2[nH]1	25µM	.
O=C1OCCN1C(=O)[C@H]1[C@H](c2ccc(Cl)cc2)C(c2ccc(F)cc2)=NN1c1ccc(Br)cc1	11µM	.
CN1CCN(c2ncc3ncc(=O)n(C[C@H]4CCCO4)c3n2)CC1	20µM	?
COc1ccc(-c2nnc3sc(-c4ccccc4OC)nn23)cc1	?	.
COC(=O)c1c(NC(=O)COC(=O)c2ccc(C)s2)sc2c1CCCCC2	.	.
O=C(Nc1cccc(NC(=O)c2ccc(-c3ccc(Br)cc3)o2)c1)c1ccco1	31.6µM	.
CCOC(=O)c1c(Nc2ccccc2)sc(/C=C2\C=Nc3ccccc32)c1O	.	.
CC(=O)NC(Cc1c[nH]c2ccccc12)C(=O)NCc1ccc2c(c1)OCO2 (configuration not stated)	.	.
COc1cccc(NC(=O)C(=O)N/N=C/c2cc(C)n(-c3ccc(Cl)c(Cl)c3)c2C)c1	16µM	.
COc1ccc(Cn2c(SCc3ccc(C(=O)NCc4cccs4)cc3)nc3ccncc32)cc1	.	.
Nc1c2c(nc3sc4c(c13)CCCC4)CCCCCC2	25.1µM	.
O=C(CSc1ncc2c(n1)-c1ccccc1N(Cc1ccc(Cl)cc1)S2(=O)=O)c1ccc(Cl)cc1	20µM	.
O=C(Oc1ccc2c(=O)c(Oc3ccc4ccccc4c3)coc2c1)c1cncc(Br)c1	3.2µM	.
O=C1N/C(=C/c2cccn2-c2ccc(F)cc2)C(=O)N1Cc1ccccc1F	?	.
Cc1cc2cc3c(C)cc(=O)oc3c(C)c2o1	.	.
CC(C)CC(NC(=O)c1ccc(Cl)cc1)C(=O)OCC(=O)c1ccc2c(c1)NC(=O)CO2 (configuration not stated)	20µM	.
COc1ccc(C(=O)c2sc3nc(-c4ccccc4)ccc3c2N)cc1OC	.	.
O=CN1CCN(C[C@H](O)CN2CCCCC2)CC1	.	.
SMILES	Cruzain noTriton	Cruzain Triton
O=C(Cn1cc(C(=O)c2cccs2)c2ccccc21)Nc1ccc(Br)cc1	?	.
Oc1ccccc1Nc1nc2ccccc2n2nnnc12	?	.
COc1ccc(-c2noc(-c3ccc(N4CCN(c5ccccc5OC)CC4)c([N+](=O)[O-])c3)n2)cc1	.	.
COc1ccccc1C(=O)Nc1nnc(SCc2cc(=O)c3cc(Cl)ccc3[nH]2)s1	.	.
CN1/C(=C\C(=O)COC(=O)CN2C(=O)C3CC=CCC3C2=O)C(C)(C)c2ccccc21 (configuration not stated)	.	.
COc1ccc(N2CCN(CCCNC(=O)c3c(C)nn(-c4ccc(F)cc4)c3-n3cccc3)CC2)cc1	.	.
Cc1cc(C2=NNC(=NC3CC3)SC2)c(C)n1-c1ccccc1F	?	.
Cc1ccc(Nc2nc(Nc3ccc(C)cc3)nc(SC3=NCCS3)n2)cc1	25µM	.
O=C(NCCc1ccccc1)c1ccc2c(c1)N(Cc1ccccc1)C(=O)c1ccccc1S2=O (configuration not stated)	.	.
CS(=O)(=O)c1ccc(Sc2nc3ccccc3s2)c([N+](=O)[O-])c1	.	.
Cc1ccc(F)cc1NCC(=O)Nc1ccc(Br)cc1	.	.
CCOC(=O)C1CCC(CN(Cc2ccc(OC)cc2)S(=O)(=O)c2ccc(F)c(C(=O)Nc3ccc(C)c(C)c3)c2)CC1 (configuration not stated)	.	.
COc1cc2c(cc1NC(=O)c1cccnc1)oc1ccccc12	?	.
CCn1c(CNc2ccc(F)cc2)nnc1SCCN1CCCCC1	.	.
O=c1[nH]cnc2scc(-c3cccs3)c12	.	.
COc1ccc(S(=O)(=O)N2CCN(c3ccc(Cl)c(Cl)c3)CC2)c2ccccc12	7.9µM	.
Nc1c(Cl)cc(Cl)cc1Cl	.	.
Cc1cc(-c2csc(NC(=O)c3cccc(S(=O)(=O)N(C)C)c3)n2)c(C)n1-c1ccccc1	7.9µM	.
O=[As](O)(O)c1ccc(Cc2ccc([As](=O)(O)O)cc2)cc1	?	.
CCC(=O)NC(=S)Nc1ccc(NC(=O)c2ccc(C)c([N+](=O)[O-])c2)cc1	10µM	.
CCOc1ccc(OCC)c(Nc2ccc3cc(S(=O)(=O)N4CCCC4)ccc3n2)c1	.	.
CCc1nn(CC(=O)N(CC)Cc2ccccc2)c(=O)c2cc3occc3n12	.	.
Cc1cc(/C=C2/NC(=O)N(Cc3ccccc3F)C2=O)c(C)n1C(C)C	25.1µM	.
Cc1cccc(C(=O)N2CCc3cc(-c4nc(NC(=O)Cn5nnc6ccccc6c5=O)sc4C)ccc32)c1	10µM	.
CCCCOc1ccc(/C=C/C(=O)Nc2ccc([N+](=O)[O-])cc2C)cc1	25µM	.
SMILES	Cruzain noTriton	Cruzain Triton
Cc1cccc(C)c1NC(=O)CSc1ncc2c(n1)-c1ccc(Cl)cc1N(Cc1ccccc1)S2(=O)=O	.	.
CCCN(CCC)CCCNC(=O)c1nn(C)c2c1CS(=O)(=O)c1ccccc1-2	.	.
Cc1ccc(-c2nc3c(c(SCC(=O)Nc4cccc(C(=O)O)c4)n2)Cc2cccc(C)c2O3)cc1	.	.
CN(C)CCNc1oc(/C=C/c2ccccc2)nc1C#N	25µM	.
O=C(Nc1nc(-c2ccco2)c(-c2ccco2)s1)C1CCC1	.	.
COc1cc2c(cc1NC(=O)COc1ccc(Cl)cc1)oc1ccccc12	.	.
COc1ccc(COc2cc(-c3cccc(OC)c3)nc3ccc(NC(=O)c4ccc(Cl)cc4)cc23)cc1	2.8µM	.
Cc1cccc(OCC(=O)NC(C)C(=O)N/N=C/c2c(OCc3ccccc3)ccc3ccccc23)c1 (configuration not stated)	15.8µM	.
Cc1sc(NC(=O)CN2CCOCC2)nc1-c1ccc2c(c1)CCN2S(=O)(=O)c1ccccc1	?	.
COc1cccc(Cn2c(=O)n(-c3cccc(Cl)c3C)c(=O)c3c4c(sc32)CN(C(C)=O)CC4)c1	?	.
CCN(CC)CC[n+]1ccc2c(C)c3[nH]c4ccccc4c3c(C)c2c1	.	.
Cc1ccc(C(=O)Oc2cc(-c3ccc4c(c3)OCO4)cc(=O)c3c(C)oc(C)c23)cc1	?	.
O=S(=O)(O)C(c1ccccc1)[C@@H](O)c1ccccc1 (some centres not stated)	.	.
Cc1ccc(CNC(=O)CN2C(=O)CSc3ccc(S(=O)(=O)N4CCCC4)cc32)cc1	.	.
Brc1cc2c(cc1/C=N/Nc1nc3ccccc3s1)OCO2	20µM	.
COc1ccc(Oc2ncc3nc(-c4cccs4)c(=O)n(Cc4cccc(OC)c4)c3n2)cc1	13µM	.
